About 3,100 (0.76%) of roughly 410,000 compounds were called active. Calls follow the shape of the dose curve; as a rule, active = well fitted cell-killing curve with a large enough effect; inactive = no such curve, though single readings can be large or run the other way. The list comes from a sample in which actives are over-represented; it also holds similar structures and randomly drawn compounds.
Potency is read from the fitted curve at half-maximal effect.

The assay in a line: qHTS for Inhibitors of TGF-b: Cytotox Counterscreen. The note with it: HepG2 CAGA-GFP viability, ATP luminescence, 18 h; series mostly up to 46.1 µM; activity change, negative = cytotoxicity: at the top concentration. The source says:
TGF-b is a main component in the TGF-b signaling pathway which plays diverse roles in cellular and development pathways. TGF-b is mediated by transcription factors called "Smads". Although the Smad-dependent pathway is the primary canonical TGF-b signaling mode, TGF-b1 can also activate alternative signaling pathways, including those involving MAPK (ERK, JNK and p38). This interaction may mediate or enhance Smad-dependent responses, or can exert Smad-independent effects. The complexity of this signaling cascade allows the TGF-b superfamily to perform unique, overlapping or redundant functions. We believe that targeting the TGF-beta pathway at the Smad-transcription factor level may eliminate the consequences of disrupting the entire pathway and offer specificity without affecting other signaling pathways. Smad3 is the primary transducer of TGF-b's signals and Smad3 regulates many functions attributed to TGF-b signaling. We hypothesize that Smad3 inhibitors will selectively eliminate Smad3-specific TGF-beta signals without undesired off-target effects. We aim to identify Smad3-small molecule antagonists using a quantitative high throughput screening (qHTS) approach.
A high-throughput assay was developed to screen the NIH Molecular Libraries Small Molecule Repository (MLSMR). This is a cell based assay, where TGF-b is tagged with GFP. This is a counterscreen that evaluates the cytotoxicity of the compounds that were screened in the primary cell-based screen (AID 588855).
MH087449NIH Chemical Genomics Center [NCGC]
NIH Molecular Libraries Probe Centers Network [MLPCN]
Assay Submitter (PI): Sushil Rane, National Institute of […]
Suspensions of trypsinized HEPG2 CAGA-GFP cells were dispensed into white, tissue culture-treated, solid 1536-well plates at 5uL/well (1000 cells/well final concentration) in DMEM medium supplemented with 1% FBS. Plates were incubated at 37 degrees C for 2 hours, after which 23 nL of compounds or DMSO were delivered to each well using a pin tool. One uL of recombinant TGF-beta in DMEM (1% FBS) was then dispensed (500 pg/mL final concentration), and plates were incubated at 37 degrees C for 18 hours. Two uL of CellTiter Glo (Promega), a luminescence-based viability reagent, was dispensed, followed by a 10 minute room temperature incubation. The plates were then measured on a PerkinElmer ViewLux plate reader for luminescence (clear filter) using a 5 second exposure. The %Activity was determined from the corrected luminescence values. Wells containing media only (no cells) were used to normalize %Activity of identified toxic compounds; media-only wells corresponded to 100%Activity (complete cell-killing), while DMSO-dosed cell controls were used to normalize 0%Activity (no toxicity).
Concentration-response curves were fitted to the signals arising from the resulting luminescence. The concentration-effect curves were then classified based on curve quality (r2), response magnitude and degree of measured activity, and compounds were subsequently categorized based on their curve class.
Background: In qHTS, concentration-response curves come from the screen itself.
Consider `CC(C)(C)c1ccc(C(=O)NCC(c2ccco2)S(=O)(=O)c2ccc(F)cc2)cc1` (configuration not stated), for which the “activity change, negative = cytotoxicity” value was -29.8% (inactive).
Turning to `COc1ccc(OC)c(CNC(=O)c2c3c(nc4ccccc24)C(=O)N(C2CCCCC2)C3)c1`, the “activity change, negative = cytotoxicity” value is 1.46% (inactive).
The same measure, in the same setting: as for `Cc1ccc(OCC(=O)OCc2cc(=O)n3nc(C4CC4)sc3n2)cc1`, the figure is -0.276% (inactive).
As for `COc1cccc(CNCCSc2nnnn2C)c1OCc1ccccc1Cl`, the “activity change, negative = cytotoxicity” value was -33% (inactive).
On to `COc1ccc(CNC(=O)c2ccc3c(O)c(S(=O)(=O)c4ccccc4)c(=O)[nH]c3c2)cc1`, for which the “activity change, negative = cytotoxicity” value is -34.6% (inactive).
`COCC(C)NC(=O)COc1nncc2ccccc12` (configuration not stated): the “activity change, negative = cytotoxicity” value was -14.5% (inactive).
Still for that read-out and setting: then `Cc1cc(N2CCN(c3cccc(C(F)(F)F)c3)CC2)n2nc(-c3ccccc3)nc2n1`, with 1.82% (inactive); and `CN1C(=O)c2[nH]nc(-c3ccc(F)cc3)c2C1c1ccccn1` (configuration not stated), with -6.9% (inactive).
Take `COc1ccccc1-c1nnc(SCC(N)=O)o1`: the “activity change, negative = cytotoxicity” value was -3.91% (inactive).
For the compound `COc1ccccc1N1CCN(c2ncnc3onc(-c4cccc(Cl)c4)c23)CC1`, the “activity change, negative = cytotoxicity” value was 1.68% (inactive).
On the same count and under the same terms, then `CN(C)c1ccc(/C=C/c2c3ccccc3nc3ccccc23)cc1`, with 1.81% (inactive).
Consider `CC(C)(C)c1cc(C(=O)NN)n(Cc2ccc(Cl)cc2Cl)n1`, for which the Potency is 12.6 µM (active).
In the case of `CCCn1c(SCC(=O)Nc2c(C)cccc2C)nnc1C(C)C`, the “activity change, negative = cytotoxicity” value is -12.8% (inactive).
`Cc1onc(C(=O)Nc2ccc3c(c2)OCO3)c1[N+](=O)[O-]`: the “activity change, negative = cytotoxicity” value was -0.941% (inactive).
Same read-out and setting: as for `COc1ccc(CCNC(=O)c2cnc3sc(N4CCCCCC4)nn3c2=O)cc1OC`, the figure is 4.28% (inactive); as for `COc1cc(OC)c(NC(=O)c2cnc(N3CCCC3)nc2C)cc1Cl`, -15.2% (inactive).
For the compound `O=C(N[C@@H]1C/C=C\C[C@@H](CC(=O)N(CCO)Cc2ccccc2)C(=O)N[C@H](Cc2ccccc2)COC1=O)OCC1c2ccccc2-c2ccccc21`, the “activity change, negative = cytotoxicity” value is -12.3% (inactive).
`CN(C(=N)N)c1ccc(/C=C2\C=Cc3ccccc32)cc1`: the “activity change, negative = cytotoxicity” value was -36.8% (inactive).
In the case of `CCOC(=O)c1ccc(NC(=O)c2nc(SCc3ccc(F)cc3)ncc2Cl)cc1`, the “activity change, negative = cytotoxicity” value was -13.4% (inactive).
For `COc1cccc2sc(N(CCCN(C)C)C(=O)CCS(=O)(=O)c3ccccc3)nc12`, the Potency is 3.55 µM (active).
For `O=C(C[C@H]1C/C=C\C[C@@H](NC(=O)OCC2c3ccccc3-c3ccccc32)C(=O)O[C@@H](c2ccccc2)CNC1=O)N[C@H](CO)Cc1ccccc1`, the Potency is 12.6 µM (active).
For the compound `CCOC(=O)c1c(C)[nH]c(C)c1C(=O)COC(=O)/C=C/c1cccc([N+](=O)[O-])c1`, the “activity change, negative = cytotoxicity” value was 6.06% (inactive).
On the same count and under the same terms, then `Cc1ccc(CCNC(=O)Cn2c(-c3cccs3)cc3cc(F)ccc32)cc1`, with -1.63% (inactive).
Consider `COc1ccc(N(CC(=O)N/N=C/c2cccs2)S(=O)(=O)c2ccc(OC)c(OC)c2)cc1`, for which the “activity change, negative = cytotoxicity” value is -14.7% (inactive).
For the compound `CC(C)NC(=O)C1CCC(Cn2c(=O)c3sccc3n(Cc3ccc(F)cc3)c2=O)CC1` (configuration not stated), the “activity change, negative = cytotoxicity” value is -3.48% (inactive).
Take `Cc1cc2nc(-c3ccc(NC(=O)c4cc5ccccc5o4)cc3)oc2cc1C`: the “activity change, negative = cytotoxicity” value was -1.43% (inactive).
On the same count and under the same terms, as for `CSc1ncc(Cl)c(C(=O)Nc2ccc(S(=O)(=O)N3CCCC(C)C3)cc2)n1` (configuration not stated), the figure is -5.61% (inactive).
`CC(C)c1ccc(Cn2c(COc3ccccc3)nc3ccccc32)cc1`: the “activity change, negative = cytotoxicity” value was -27.8% (inactive).
Turning to `COc1ccc(-c2c(C#Cc3ccccc3)c3ccccc3n2C)cc1`, the Potency entry is “inactive”.
As to `CCc1ccc(-c2nn(-c3ccccc3)cc2CSC(=N)N)cc1`, the Potency is 17.8 µM (active).
Regarding `Cc1cccc(NC(=O)c2nc(S(=O)(=O)Cc3ccccc3)ncc2Cl)c1`, the Potency is 11.2 µM (active).
As to `O=C(COc1ccc(-c2ccccc2)cc1)NN=C1CCCC1`, the “activity change, negative = cytotoxicity” value is -16.8% (inactive).
The same measure, in the same setting: then `O=C(Nc1ccccc1Cl)N1CCC(CN2CCCCC2)CC1`, with 1.13% (inactive); and `CSc1ccccc1-c1nnc(NC(=O)c2ccc3c(c2)OCCO3)o1`, with -17% (inactive).
Regarding `O=C(NCc1ccccc1)C1CCN(S(=O)(=O)c2ccc3[nH]c(=O)ccc3c2)CC1`, the “activity change, negative = cytotoxicity” value is -6.86% (inactive).
For the compound `Cc1c(NC(=O)Nc2ccc(F)c(Cl)c2)c(=O)n(-c2ccccc2)n1C`, the “activity change, negative = cytotoxicity” value is 7.8% (inactive).
On to `C/C(=N\NC(=O)CC(C)C)c1c(C(F)(F)F)[nH]n(-c2nc3ccccc3s2)c1=O`, for which the Potency is 10 µM (active).
Take `COc1ccc(Cn2c(=O)sc3ccccc32)cc1OC`: the “activity change, negative = cytotoxicity” value is -12.6% (inactive).
Still for that read-out and setting: then `Cc1ccc(Cn2cnc3c(cnn3C(C)(C)C)c2=O)c(F)c1`, with -24% (inactive); and `CCOc1ccccc1NC(=O)CN1CCCN(Cc2cccc(Cl)c2)S1(=O)=O`, with -14.1% (inactive); and `O=c1n(Cc2cccc(C(F)(F)F)c2)c2ccccc2c2nc(-c3ccccc3)nn12`, with -19.5% (inactive).
On the same count and under the same terms, as for `CC(=O)OC1=C(C(C)=O)N(Cc2ccccc2)S(=O)(=O)c2ccccc21`, the figure is -6.4% (inactive); as for `CCn1c(SCC(=O)N/N=C/C=C/c2ccccc2[N+](=O)[O-])nnc1-c1ccccc1`, -22.3% (inactive).
Regarding `COc1cc(OC)c(/C=C/c2ccnc3ccccc23)c(OC)c1`, the “activity change, negative = cytotoxicity” value was -60.5% (inactive).
For the compound `Cc1ccc(NC(=O)c2nc(S(=O)(=O)Cc3cccc(C)c3)ncc2Cl)cc1`, the Potency was 7.08 µM (active).
As to `CN(Cc1ccccc1)c1ccc(/C=C/c2ccnc3ccccc23)cc1`, the “activity change, negative = cytotoxicity” value is -29.2% (inactive).
With `O=C(c1ccc(CN2CCOCC2)cc1)N1CCN(c2ccccc2F)CC1`, the Potency is 3.16 µM (active).

For the origin of these results see PubChem BioAssay AID588856 (National Center for Advancing Translational Sciences (NCATS), 2011).
